The panel holds about 83,000 compounds, 20% with a hit somewhere; the sample as a whole holds those more often.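 Interpretation: 100, growth as untreated; towards 0, rising growth inhibition; 0, no net growth; 0 to -100, cell death. Compounds scoring below 10 were considered active.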 Unmarked numbers belong to inactive results. Calls of active or inactive are those of the source.
What was measured:
Assay in all cases: NCI-60 one-dose screen, 48 h (100 = growth as untreated, 0 = no growth, -100 = all killed)
Conditions in all cases: 10 µM unless noted
NCI-H23 lung = test system: NCI-H23 lung
NCI-H226 lung = test system: NCI-H226 lung
NCI-H322M lung = test system: NCI-H322M lung
HOP-62 NSCLC = test system: HOP-62 NSCLC
NCI-H460 lung = test system: NCI-H460 lung
HOP-92 NSCLC = test system: HOP-92 NSCLC
NCI-H522 lung = test system: NCI-H522 lung
A549/ATCC NSCLC = test system: A549/ATCC NSCLC
786-0 renal = test system: 786-0 renal
COLO 205 colon = test system: COLO 205 colon
DU-145 prostate = test system: DU-145 prostate
K-562 leukemia = test system: K-562 leukemia
MALME-3M melanoma = test system: MALME-3M melanoma
MDA-MB-231 breast = test system: MDA-MB-231 breast
RXF 393 renal = test system: RXF 393 renal
SF-268 CNS = test system: SF-268 CNS
SF-295 CNS = test system: SF-295 CNS
SF-539 CNS = test system: SF-539 CNS
UACC-257 melanoma = test system: UACC-257 melanoma
M14 melanoma = test system: M14 melanoma

Structure (SMILES)	growth (NCI-H23 lung)	growth (NCI-H226 lung)	growth (NCI-H322M lung) [%]	growth (HOP-62 NSCLC)	growth (NCI-H460 lung)	growth (HOP-92 NSCLC)	growth (NCI-H522 lung)	growth (A549/ATCC NSCLC)	growth (786-0 renal)	growth (COLO 205 colon)	growth (DU-145 prostate)	growth (K-562 leukemia)	growth (MALME-3M melanoma)	growth (MDA-MB-231 breast)	growth (RXF 393 renal)	growth (SF-268 CNS)	growth (SF-295 CNS)	growth (SF-539 CNS)	growth (UACC-257 melanoma)	growth (M14 melanoma)
O=C(CC1(O)C(=O)N(Cc2ccccc2)c2ccc(F)cc21)c1ccc(C(=O)NCC2CCC3(CC2)OOC2(CCCCC2)OO3)cc1 (stereo not given)	-70.8% (active)	-43.2% (active)	50.1	-56.6% (active)	-51.8% (active)	-71.8% (active)	-43.1% (active)	-52.4% (active)	-67% (active)	-63.3% (active)	-94.3% (active)	-42.7% (active)	-69.2% (active)	-74% (active)	-80.4% (active)	-60.3% (active)	-14.1% (active)	-84.8% (active)	-2.89% (active)	15.3%
O=[N+]([O-])CC(O)C(Cl)(Cl)Cl (stereo not given)	98.6%	103%	103	99.8%	101%	93.2%	99.1%	106%	103%	98.2%	117%	113%	97.5%	122%	116%	101%	102%	92.6%	111%	104%
CCOP(=O)(Nc1ccc2c(c1)/C(=N/NC(N)=S)c1ccccc1-2)OCC	99%	97.6%	132	117%	104%	96.1%	95.4%	99.5%	104%	96.3%	102%	103%	139%	59.7%	90.1%	98%	116%	84.7%	113%	108%
O=C(CC1(O)C(=O)N(Cc2ccccc2)c2ccc(Cl)cc21)c1ccc(C(=O)NCC2CCC3(CC2)OOC2(CCCCC2)OO3)cc1 (stereo not given)	-67% (active)	-41.3% (active)	64.2	-65.3% (active)	-47.2% (active)	-73.2% (active)	-26.7% (active)	-55.8% (active)	-73.6% (active)	-66.5% (active)	-97.6% (active)	-49% (active)	-70.3% (active)	-74.9% (active)	-80.5% (active)	-49.6% (active)	-8.3% (active)	-81.1% (active)	26.4%	25.5%
CN[C@]1(c2ccccc2Cl)CCCC[C@H]1NCCCN1CCN(C)CC1	109%	94.5%	106	93.8%	110%	79.1%	93.9%	98.5%	92.2%	108%	108%	90.3%	104%	94.2%	97.4%	94.1%	102%	94.8%	102%	98.9%
CCCCN1CCCC[C@@H]1C(=O)N[C@H](C(=O)N(C)[C@H](C[C@@H](OC(C)=O)c1nc(C(=O)NC2CCC(C(=O)OC)CC2)cs1)C(C)C)C(C)C (stereo not given in full)	48.4%	71.8%	40.5	23%	9.59% (active)	37%	-11.8% (active)	24.2%	36.7%	7.59% (active)	9.02% (active)	9.52% (active)	43.8%	45.7%	18.3%	48.8%	18.6%	-5.06% (active)	59.4%	-2.18% (active)
O=C(CC1(O)C(=O)N(Cc2ccccc2)c2ccccc21)c1ccc(C(=O)NCC2CCC3(CC2)OOC2(CCCCC2)OO3)cc1 (stereo not given)	-72.2% (active)	-34.8% (active)	65.2	-48.2% (active)	-51.4% (active)	-72% (active)	-28% (active)	-53.6% (active)	-73.1% (active)	-52.9% (active)	-100% (active)	-48.3% (active)	-73% (active)	-65.8% (active)	-81% (active)	-62% (active)	10.7%	-83.2% (active)	-21% (active)	13.1%
CCCCCCCCCCCCCCCCCC1OC[C@H](COC(=O)O[C@@H](C(=O)O[C@H]2C[C@@]3(O)[C@@H](OC(=O)c4ccccc4)[C@@H]4[C@]5(OC(C)=O)CO[C@@H]5C[C@H](O)[C@@]4(C)C(=O)[C@H](OC(C)=O)C(=C2C)C3(C)C)[C@@H](NC(=O)c2ccccc2)c2ccccc2)O1 (stereo not given in full)	42.7%	94.3%	47.4	66.3%	20.9%	75%	60.2%	43.9%	91.2%	13.3%	45.7%	37.5%	58.9%	47.2%	65.2%	73.3%	53%	43.3%	72.2%	29.6%
O=C1CC2(CC3(Cl)C(Cl)=C(Cl)C2(Cl)C3(Cl)Cl)C(=O)O1 (stereo not given)	96.8%	110%	99.3	91.6%	112%	107%	102%	105%	96.3%	126%	101%	97.9%	101%	128%	107%	114%	100%	114%	107%	95.4%
[Cl][Hg][c]1cc[c]([Hg][Cl])o1	63.5%	99.1%	96.9	72.9%	68.6%	-29.1% (active)	2.99% (active)	88.4%	-74.8% (active)	6.94% (active)	70.6%	7.68% (active)	-51.6% (active)	22.7%	62.1%	51.3%	93.4%	75%	65.5%	14.8%
CC1(C)N=C(N)N=C(N)N1c1ccc(OCCCNC(=O)Nc2ccc(S(=O)(=O)F)cc2)c(Cl)c1	27.3%	40.1%	52.5	49%	14.4%	78.6%	21.5%	18%	27.5%	31.5%	32.4%	25.2%	55.2%	65.1%	49.4%	32.3%	21.7%	16.5%	26.4%	35.3%
COC(=O)[C@@H](C)C[C@H](Cc1ccccc1)NC(=O)c1csc([C@@H](C[C@H](C(C)C)N(C)C(=O)[C@@H](NC(=O)[C@H]2CCCN2C)C2CC2)OC(C)=O)n1	23.5%	24.1%	50.9	12.2%	3.65% (active)	-6.22% (active)	-9.59% (active)	13.2%	15.6%	-63.1% (active)	8.13% (active)	4.01% (active)	64.2%	6.59% (active)	81.3%	15.9%	0.995% (active)	-14.6% (active)	56.9%	5.11% (active)
Cc1c(NS(=O)(=O)c2ccccc2)ccc([N+](=O)[O-])c1Cl	58.6%	62.7%	102	95.1%	67%	-9.14% (active)	55.7%	58.6%	41.1%	109%	94%	74.4%	35.3%	84.8%	77%	75.9%	31%	67.4%	59.5%	70.4%
COc1ccc2c(c1)c(-c1nc(-c3cn(C)c4ncccc34)cs1)cn2CCN1CCOCC1	40.2%	43%	62.3	12.5%	23.9%	31.3%	19.9%	30.5%	44.4%	33.2%	36.3%	9.83% (active)	71.5%	56.8%	56.7%	48.4%	49.3%	48%	93.2%	31.9%

From PubChem BioAssay (NCI)
